Source: PubChem BioAssay (Tox21)
Several values for one entry are separate records, joined by “and”; a condition that tells them apart may be missing. Equal values may be shown once. Inconclusive results are not listed. A call without a number means that no potency is given here. Some compounds were tested as several samples or in several runs, with calls that do not always agree. Activity calls are given as the source filed them. The call rests on the fitted dose curve; in most records, active means well fitted curve in the direction sought with a large enough effect in the repeat runs; inconclusive means weak or mixed curves; inactive means no such curve, though single readings can be large; an effect the other way counts as inactive or inconclusive.

Assays:
[1] = Caspase-3/7 induction in HepG2 cells by small molecules, qHTS assay (AID 1346978); further: nearly all actives have a fitted effect of over 15% in size; further: potency means the concentration at half of the fitted maximal effect
Summary of the method: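 Wild-type HepG2 cells (2,000/well) were settled 5 h at 37 C, 5% CO2, then exposed to compounds in DMSO for 17 h. Caspase-3/7 activity was read by luminescence 30 min after adding Caspase-Glo 3/7 reagent at room temperature.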

[2] = Caspase-3/7 induction in CHO-K1 cells by small molecules, qHTS cell viability counter screen (AID 1346979); further: nearly all actives have a fitted effect of over 35% in size; further: potency means the concentration at half of the fitted maximal effect
Summary of the method: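 Following a 5hr settling period, CHO-K1 cells at 1,500 per well received DMSO-dissolved compounds. Cell viability was quantified 16hr later by CellTiter-Fluor fluorescence, measured after 1hr with reagent at 37C.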

[3] = Caspase-3/7 induction in CHO-K1 cells by small molecules, qHTS assay (AID 1346980); further: nearly all actives have a fitted effect of over 15% in size; further: potency means the concentration at half of the fitted maximal effect
Summary of the method: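 Wild-type cells were seeded at 1,500 per well and settled 5 hr at 37 C, 5% CO2, then exposed to DMSO-dissolved compounds for 17 hr. Caspase-Glo 3/7 reagent was added, and luminescence was read after 30min at room temperature.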

[4] = Caspase-3/7 induction in HepG2 cells by small molecules, qHTS cell viability counter screen (AID 1346981); further: nearly all actives have a fitted effect of over 30% in size; further: potency means the concentration at half of the fitted maximal effect; on activity change, negative = cytotoxicity: series mostly up to about 92 µM
Summary of the method: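 In this quantitative HTS counter screen, compounds delivered in DMSO were left on unmodified HepG2 cells for 16 hr at 37 C. Viability was then determined fluorometrically with CellTiter-Fluor, in parallel with caspase-3/7 induction in the same wells.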

[5] = target: Nuclear receptor subfamily 1 group I member 2 (Homo sapiens) (UniProt O75469); experiment: Human pregnane X receptor (PXR) small molecule agonists, qHTS assay (AID 1346982); further: nearly all actives have a fitted effect of over 35% in size; further: potency means the concentration at half of the fitted maximal effect
Sequence of Nuclear receptor subfamily 1 group I member 2 (Homo sapiens) (O75469 whole entry, looked up): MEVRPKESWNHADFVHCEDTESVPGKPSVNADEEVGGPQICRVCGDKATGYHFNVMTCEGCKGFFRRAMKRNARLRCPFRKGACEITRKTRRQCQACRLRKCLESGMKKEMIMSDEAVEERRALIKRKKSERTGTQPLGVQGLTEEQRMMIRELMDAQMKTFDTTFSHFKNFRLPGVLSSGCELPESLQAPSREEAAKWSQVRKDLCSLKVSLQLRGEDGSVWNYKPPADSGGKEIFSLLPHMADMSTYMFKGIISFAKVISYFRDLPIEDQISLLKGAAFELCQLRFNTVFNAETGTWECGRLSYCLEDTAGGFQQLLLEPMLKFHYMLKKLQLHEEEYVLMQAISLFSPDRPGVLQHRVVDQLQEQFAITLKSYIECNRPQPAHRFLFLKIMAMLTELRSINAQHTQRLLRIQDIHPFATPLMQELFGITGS
Summary of the method: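 Reporter HepG2 cells expressing PXR-Luc are cultured in charcoal-stripped FBS (5%), treated with compounds for 24 hr at 37 C, and assayed by ONE-Glo luminescence after 30 min at room temperature.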

[6] = target: Cytochrome P450 2D6 (Homo sapiens) (UniProt P10635); experiment: Cytochrome P450 Family 2 Subfamily D Member 6 (CYP2D6) small molecule antagonists: luciferase reporter qHTS assay (AID 1671196); further: nearly all actives have a fitted effect of over 50% in size; further: potency means the concentration at half of the fitted maximal effect
Sequence of Cytochrome P450 2D6 (Homo sapiens) (P10635 whole entry, looked up): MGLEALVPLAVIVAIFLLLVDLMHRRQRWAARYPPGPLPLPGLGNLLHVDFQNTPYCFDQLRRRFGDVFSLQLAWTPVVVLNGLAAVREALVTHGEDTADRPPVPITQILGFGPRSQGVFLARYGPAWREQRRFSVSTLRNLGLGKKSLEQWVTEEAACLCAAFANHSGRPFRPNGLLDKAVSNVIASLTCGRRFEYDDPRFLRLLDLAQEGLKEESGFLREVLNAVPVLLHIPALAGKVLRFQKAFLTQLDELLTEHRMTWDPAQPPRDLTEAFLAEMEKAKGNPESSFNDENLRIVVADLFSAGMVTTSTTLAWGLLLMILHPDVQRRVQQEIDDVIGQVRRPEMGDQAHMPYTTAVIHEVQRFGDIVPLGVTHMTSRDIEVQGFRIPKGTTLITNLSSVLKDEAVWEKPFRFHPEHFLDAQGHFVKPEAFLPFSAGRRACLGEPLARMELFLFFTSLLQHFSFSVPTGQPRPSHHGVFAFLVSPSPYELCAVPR
Summary of the method: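 Test chemicals meet CYP2D6 plus proluciferin substrate (10 min, RT); NADPH regenerating solution then drives turnover for 1 h. Detection reagent halts the reaction; luminescence measured after 20 min.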

[7] = target: Nuclear receptor subfamily 1 group I member 2 (Homo sapiens) (UniProt O75469); experiment: CYP3A4 induction through human pregnane X receptor (PXR) by small molecules, qHTS assay (AID 1346984); further: nearly all actives have a fitted effect of over 40% in size
Summary of the method: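 Induction measured in HepG2-based DPX-2 cells co-expressing human PXR and a CYP3A4 promoter-driven luciferase. After a 24-hour compound exposure, cells received CYP3A4 luciferin substrate at 3uM final for 3 hours, and light output was then recorded.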

[8] = target: Nuclear receptor subfamily 1 group I member 2 (Homo sapiens) (UniProt O75469); experiment: Human pregnane X receptor (PXR) activation by small molecules, qHTS assay (AID 1346985); further: nearly all actives have a fitted effect of over 40% in size
Summary of the method: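 DPX-2 cells (HepG2 co-transfected with a PXR response element and a CYP3A4-promoter luciferase construct) were seeded at 2,000 per well, rested 5 hr at 37C, then exposed to DMSO-dissolved compounds for 24 hr. Activation was read as luciferase luminescence.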

[9] = target: Cytochrome P450 2C19 (Homo sapiens) (UniProt P33261); experiment: Cytochrome P450 Family 2 Subfamily C Member 19 (CYP2C19) small molecule antagonists: luciferase reporter qHTS assay (AID 1671197); further: nearly all actives have a fitted effect of over 65% in size; further: potency means the concentration at half of the fitted maximal effect
Sequence of Cytochrome P450 2C19 (Homo sapiens) (P33261 whole entry, looked up): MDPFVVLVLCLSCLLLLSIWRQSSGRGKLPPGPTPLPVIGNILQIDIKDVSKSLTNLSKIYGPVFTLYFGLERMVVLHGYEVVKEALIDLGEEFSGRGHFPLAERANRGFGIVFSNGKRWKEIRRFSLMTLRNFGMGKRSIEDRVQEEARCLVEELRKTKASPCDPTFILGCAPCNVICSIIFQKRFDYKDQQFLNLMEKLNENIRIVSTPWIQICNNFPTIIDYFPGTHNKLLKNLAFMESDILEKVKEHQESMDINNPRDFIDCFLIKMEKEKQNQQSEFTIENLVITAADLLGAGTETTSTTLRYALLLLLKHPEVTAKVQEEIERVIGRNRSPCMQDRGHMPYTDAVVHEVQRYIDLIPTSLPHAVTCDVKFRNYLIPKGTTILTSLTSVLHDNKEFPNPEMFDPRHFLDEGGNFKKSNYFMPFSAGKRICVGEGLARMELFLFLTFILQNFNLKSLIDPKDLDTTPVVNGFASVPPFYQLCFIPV
Summary of the method: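 Luminescent readout of CYP2C19 activity: luciferin product detected 20 min after adding detection reagent. Before that, compound and enzyme-substrate mix preincubated 10 min at room temperature; NADPH-regenerating system started a 1 h, 37C reaction. Ketoconazole as positive control.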

[10] = target: Nuclear receptor subfamily 1 group I member 2 (Rattus norvegicus) (UniProt Q9R1A7); experiment: Rat pregnane X receptor (rPXR) activation by small molecules, qHTS assay (AID 1346983); details: rPXR luciferase reporter cells, One-Glo luminescence, 24 h; max activation: stronger effect = higher value; further: nearly all actives have a fitted effect of over 20% in size
Sequence of Nuclear receptor subfamily 1 group I member 2 (Rattus norvegicus) (Q9R1A7 whole entry, looked up): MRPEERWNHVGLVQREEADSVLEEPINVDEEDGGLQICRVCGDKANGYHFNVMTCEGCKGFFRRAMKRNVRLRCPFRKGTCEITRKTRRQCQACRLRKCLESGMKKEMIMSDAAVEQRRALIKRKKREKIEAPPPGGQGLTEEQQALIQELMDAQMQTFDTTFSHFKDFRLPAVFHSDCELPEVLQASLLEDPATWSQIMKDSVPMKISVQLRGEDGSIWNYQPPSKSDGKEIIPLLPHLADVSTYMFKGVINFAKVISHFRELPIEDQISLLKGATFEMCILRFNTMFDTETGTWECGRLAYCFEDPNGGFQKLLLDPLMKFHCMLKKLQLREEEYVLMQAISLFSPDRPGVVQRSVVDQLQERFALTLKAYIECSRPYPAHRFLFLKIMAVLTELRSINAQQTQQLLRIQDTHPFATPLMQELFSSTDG
Summary of the method: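 Cell-based rPXR luciferase reporter assay, 2,000 cells per well, rested 5hr at 37 C before compound addition in DMSO, then 24 hr at 37 C. One-Glo reagent was added and luminescence read after 30 min at room temperature.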

| Compound | Potency [1] | Potency [2] | Potency [3] | Potency [4] | Potency [5] | Potency [6] | Potency [7] | Potency [8] | Potency [9] | max activation [10] | activity change, negative = cytotoxicity [2] | activity change, negative = cytotoxicity [4] |
| --- | --- | --- | --- | --- | --- | --- | --- | --- | --- | --- | --- | --- |
| CCCCCCCCCCCCCO | inactive | inactive | inactive | inactive | inactive | inactive |  |  |  |  |  |  |
| CC(=O)[C@@]1(O)CC[C@H]2[C@@H]3C[C@H](C)C4=CC(=O)C=C[C@]4(C)[C@@]3(F)[C@@H](O)C[C@@]21C | inactive | inactive | inactive | inactive | 15.4 µM (active) | inactive | inactive | inactive | inactive |  |  |  |
| CCCCCCOCCOCCO | inactive | inactive | inactive | inactive |  |  |  |  |  |  |  |  |
| OC[C@H]1O[C@@H]2O[C@H]3[C@H](O)[C@@H](O)[C@@H](O[C@H]4[C@H](O)[C@@H](O)[C@@H](O[C@H]5[C@H](O)[C@@H](O)[C@@H](O[C@H]6[C@H](O)[C@@H](O)[C@@H](O[C@H]7[C@H](O)[C@@H](O)[C@@H](O[C@H]1[C@H](O)[C@H]2O)O[C@@H]7CO)O[C@@H]6CO)O[C@@H]5CO)O[C@@H]4CO)O[C@@H]3CO | inactive | inactive | inactive | inactive | inactive | inactive | inactive | inactive | inactive | -2.41% (inactive) |  |  |
| CCCCCCC(C)O (centres undefined) | inactive | inactive | inactive | inactive | inactive | inactive |  |  |  |  |  |  |
| COc1ccc(C(=O)c2ccccc2O)c(O)c1 | inactive | inactive | inactive | inactive |  |  |  |  |  |  |  |  |
| IC(I)I | inactive | inactive | inactive | inactive | inactive |  |  | inactive |  | -1.04% (inactive) |  |  |
| O=C(O)c1cc(=O)[nH]c(=O)[nH]1 | inactive | inactive | inactive | inactive | inactive | 6.34 µM (active) | inactive | inactive |  | -3.14% (inactive) |  |  |
| Nc1cc([N+](=O)[O-])ccc1C(=O)O | inactive | inactive | inactive | inactive | inactive | inactive |  |  |  |  |  |  |
| COC(=O)C(C)Oc1ccc(Oc2ncc(C(F)(F)F)cc2Cl)cc1 (centres undefined) | inactive | inactive | inactive | inactive | 61.9 µM (active) and 61.1 µM (active) |  |  |  |  |  |  |  |
| CC(C)(Oc1ccc(Cl)cc1)C(=O)O | inactive | inactive | inactive | inactive | inactive |  |  |  |  |  |  |  |
| COC(=O)CC(=O)OC | inactive | inactive | inactive | inactive | 56.7 µM (active) and inactive | inactive |  |  |  |  |  |  |
| O=C(O)COCCN1CCN(C(c2ccccc2)c2ccc(Cl)cc2)CC1 (centres undefined) | inactive | inactive | inactive | inactive | inactive |  |  | inactive |  | 1.59% (inactive) |  |  |
| C1COCCN1 | inactive | inactive | inactive | inactive | inactive | inactive |  |  |  |  |  |  |
| CC/C=C\C/C=C\C/C=C\CCCCCCCC(=O)O | inactive | inactive and 61.1 µM (active) | inactive | inactive | inactive and 61.1 µM (active) | 19.8 µM (active) | inactive | inactive | 31.4 µM (active) | -1.32% (inactive) |  |  |
| NC[C@H](O)c1ccc(O)c(O)c1 | inactive | inactive | inactive | inactive | inactive | inactive | inactive | inactive |  | -0.838% (inactive) |  |  |
| O=Cc1ccccc1C=O | 48.6 µM (active) and inactive | 15.4 µM (active) and inactive | 21.7 µM (active) and inactive | 30.6 µM (active) and inactive | 19.3 µM (active) and inactive | inactive | inactive | inactive | inactive | 5.06% (inactive) |  |  |
| CC1(C)C(C=C(Cl)Cl)C1C(=O)OCc1cccc(Oc2ccccc2)c1 (centres undefined) | inactive | inactive | inactive | inactive | 24.2 µM (active) |  | inactive | inactive | 7.91 µM (active) and 3.17 µM (active) | 4.94% (inactive) |  |  |
| CNC[C@H](O)c1ccc(O)c(O)c1 | inactive |  | inactive |  | inactive |  | inactive | inactive |  | 1.67% (inactive) | 0.265% [at 19 µM] (inactive) | -0.0374% [at 19 µM] (inactive) |
| CN(Cc1cnc2nc(N)nc(N)c2n1)c1ccc(C(=O)N[C@@H](CCC(=O)O)C(=O)O)cc1 | inactive | inactive | inactive | inactive | inactive | inactive | inactive | inactive | inactive | -6.01% (inactive) |  |  |
| CC(C)[C@@H]1CC[C@@H](C)CC1=O | inactive | inactive | inactive | inactive | inactive | inactive | inactive | inactive |  | -3.74% (inactive) |  |  |
| OCCNCCO | inactive | inactive | inactive | inactive | 54.5 µM (active) and inactive | inactive |  |  |  |  |  |  |
| O=[Se](O)O | inactive | 54.5 µM (active) | inactive | 24.4 µM (active) | inactive | inactive |  |  |  |  | 5.77% [at 19 µM] (inactive) | 2.81% [at 19 µM] (inactive) |
